Shown are actives, neighbours in structure and some others; about 32% of the full set was active somewhere.
PostGolgi yeast = phenotypic screen on post-Golgi transport, primary screen; 98,000 compounds, 0.9% hits; inhibition, % at 10 µM; post-Golgi transport phenotypic cell assay;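 note: yeast cells grown in 1536-well plates; yeast grown about 18 h at 30C before absorbance read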
PostGolgi ctrl = growth inhibition of yeast control strain, primary screen, counter-screen for post-Golgi transport modulator project | efflux-deficient yeast background strain, growth absorbance A615, 16 h | inhibition, % at 10 µM | 98,000 compounds, 5% hits | AID 738, 2007
CYP2C9 inh = blockers of cytochrome P450 2C9 activity – biochemical, luminescence, ADME assay, primary screen; inhibition, % at 5 µM; 96,000 compounds, 20% hits; CYP2C9 Supersomes, luciferin-H conversion; P11712;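 active = blocking of liver enzyme CYP2C9 beyond about 50% at 5 µM, limit read from the data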
CYP2C19 activ = human CYP2C19 activators, primary screen, biochemical, luminescence. Cytochrome P450 2C19 (Homo sapiens), P33261. recombinant CYP2C19, luciferin-H EGE luminescence; active compounds read high; 0 = fully inhibited enzyme, 1 = untreated enzyme. activation factor at 5 µM. 96,000 tested, under 10 active. AID 1025, 2008;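 active = activation factor of at least 2 at 5 µM in the primary screen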;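 note: 0 = wells with 2.5 mM tranylcypromine and 1 = vehicle-only wells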
Target sequence (P33261 whole entry, looked up): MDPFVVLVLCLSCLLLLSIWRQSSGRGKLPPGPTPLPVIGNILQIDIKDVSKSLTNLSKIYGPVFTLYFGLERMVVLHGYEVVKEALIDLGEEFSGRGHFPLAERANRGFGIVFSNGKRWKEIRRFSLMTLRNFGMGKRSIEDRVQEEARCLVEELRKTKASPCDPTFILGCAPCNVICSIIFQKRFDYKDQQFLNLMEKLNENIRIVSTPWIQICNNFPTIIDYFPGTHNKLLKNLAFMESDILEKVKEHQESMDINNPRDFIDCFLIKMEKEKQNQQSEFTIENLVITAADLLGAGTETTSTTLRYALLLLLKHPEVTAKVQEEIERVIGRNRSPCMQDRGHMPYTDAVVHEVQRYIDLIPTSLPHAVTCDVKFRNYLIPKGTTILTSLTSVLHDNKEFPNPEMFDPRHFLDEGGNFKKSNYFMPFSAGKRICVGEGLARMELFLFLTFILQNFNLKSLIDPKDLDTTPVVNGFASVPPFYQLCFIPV
CYP2C19 inhib = blockers of cytochrome P450 2C19 activity – biochemical, luminescence, ADME assay, primary screen | P33261 | CYP2C19 Supersomes, luciferin-H EGE luminescence, 30 min | inhibition, % at 5 µM | 96,000 compounds, 21% hits | AID 778, 2007;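 active = CYP2C19 inhibition above a set limit at 5 µM in the primary screen, cut at about 50% in these data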;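 note: plate controls were negative control wells for no effect and 2.5 mM tranylcypromine positive control for full effect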
CYP2C9 act = human CYP2C9 activators, primary screen, biochemical, luminescence; AID 1024, 2008; 96,000 compounds, 1.4% hits; activation factor at 5 µM; recombinant CYP2C9, luciferin-H conversion; active compounds read high; factor 1 = untreated enzyme, 0 = blocked; Cytochrome P450 2C9 (Homo sapiens), P11712;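 active = activation factor of 2 or more for CYP2C9 at a 5 µM dose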;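 note: 0 = sulfaphenazole-blocked wells and 1 = vehicle-only wells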
The depositor's hits bear a star; nt = not tested or not shown. Cut-off read from the data, not from the text of the source, unless noted: active = inhibition above about 30%; inactive = the rest.

SMILES | PostGolgi yeast | PostGolgi ctrl | CYP2C9 inh | CYP2C19 activ | CYP2C19 inhib | CYP2C9 act
O=C(O)c1ccc(CSc2nnc(-c3ccco3)o2)cc1 | -6 | 8 | 38 | 1.1 | -6 | 0.6
Cc1ccc(NC(=O)C(C)c2ccc(-c3ccccc3)c(F)c2)c(C)c1 (stereo unspecified) | -4 | -7 | 8 | 1 | 4 | 0.9
COc1ccc(-c2cnn3c4c(c(C)nc23)CCN4C(C)C)cc1OC | 5 | 3 | 8 | 1.1 | -8 | 0.9
O=C(Nn1cnnc1)C1Cc2ccccc2CN1S(=O)(=O)c1ccc(F)cc1 (stereo unspecified) | 2 | -6 | 17 | 0.6 | 37 | 0.8
Cc1nn(-c2nc3ccccc3s2)c(N)c1Sc1ccc(F)cc1 | -4 | 16 | 85* | 0.7 | 29 | 0.2
COc1ccc(C(=O)SC2=NCCS2)cc1OC | -1 | 16 | -109 | 0.8 | 25 | 2.1*
COc1cc(NC2c3ccccc3C(=O)N2c2ccc(C)cn2)cc(OC)c1OC (stereo unspecified) | 1 | 9 | 38 | 0.5 | 46 | 0.6
CCCC(=O)NCCCc1nc2ccccc2n1C | -3 | 3 | -11 | 0.8 | 22 | 1.1
Cc1ccc(C(=O)ONc2ccc(N=O)cc2)cc1 | -5 | 23 | 93* | 1 | -4 | 0.1
CC1CCCN(c2nc3c(c(=O)n(C)c(=O)n3C)n2CCSc2nc3ccccc3o2)C1 (stereo unspecified) | 3 | 10 | 51* | 0.6 | 36 | 0.5
CCN(C(=O)CCS(=O)(=O)c1ccc(Br)cc1)c1ccc2c(c1)OCO2 | 4 | 14 | 6 | 0.3 | 67* | 0.9
N#Cc1c(NC(=O)CSc2ncc(-c3ccccc3)n2CC2CCCO2)sc2c1CCCC2 (stereo unspecified) | 12 | 16 | 73* | 0.4 | 60* | 0.3
CC(=O)C1=C(O)C(=O)N(CCC(=O)O)C1c1cccc(F)c1 (stereo unspecified) | -1 | 2 | -16 | 1 | -3 | 1.2
CCn1c(CNC(=O)c2cccc(C)c2)nc2ccccc21 | 8 | 16 | -83 | 0.8 | 19 | 1.8
Cc1ccc(S(=O)(=O)N(C(=O)c2ccncc2)c2ccc(OC(=O)c3ccncc3)c3ccccc23)c(C)c1 | 0 | 5 | 99* | 0 | 97* | 0
CCCCC(=O)Nc1c(C)cc(C)cc1Cl | 2 | 4 | 13 | 0.7 | 26 | 0.9
CCOC(=O)c1ccc(N2C(=O)CC(NC3CCN(C(=O)c4cccc(Cl)c4)CC3)C2=O)cc1 (stereo unspecified) | 1 | 1 | 33 | 0.7 | 34 | 0.7
COc1ccc(C2(C(=O)NCc3ccco3)CCCC2)cc1OC | -4 | 2 | -3 | 0.8 | 23 | 1
COc1ccc(-c2c3c(=O)n(C)c(=O)n(C)c3cn2Cc2cccnc2)cc1 | 6 | 25 | 5 | 0.7 | 28 | 0.9
O=C(c1ccccc1Cl)N1CCc2ccccc2C1 | -9 | 8 | nt | nt | nt | nt
O=C(CSc1nnc(-c2ccccc2)o1)NC1CCCCC1 | -2 | 8 | 48 | 0.2 | 83* | 0.5
CCN1CCN(C(=S)c2ccc(OCC(=O)N3CCOCC3)cc2)CC1 | -10 | 2 | -1 | 0.9 | 6 | 1
CCOC(=O)c1c(N2C(=O)C3C4C=CC(O4)C3C2=O)sc2c1CCCC2 (stereo unspecified) | -6 | 15 | 14 | 0.8 | 18 | 0.9
CCC1S/C(=N\S(=O)(=O)c2cccs2)N(C2CCCCC2)C1=O (stereo unspecified) | 2 | 5 | 57* | 0.2 | 79* | 0.4
Cc1ccc(-n2c(-c3ccc(Br)cc3)c[n+]3c2CCc2ccc4cccnc4c2-3)cc1 | 11 | 50* | -22 | 0.9 | 8 | 1.2
SMILES | PostGolgi yeast | PostGolgi ctrl | CYP2C9 inh | CYP2C19 activ | CYP2C19 inhib | CYP2C9 act
Cc1cc(C)n2cc(CSc3nnnn3C)nc2n1 | -3 | 6 | -22 | 1.1 | -12 | 1.2
O=C(CC1CCCCC1)N1CCN(c2ccccn2)CC1 | -3 | 1 | 62* | 0.5 | 54* | 0.4
COc1ccc(-c2nc(CSCC(=O)NC3CCCc4ccccc43)c(C)o2)cc1OC (stereo unspecified) | -3 | 8 | 66* | 0.4 | 61* | 0.3
C=CCn1c(C)cc(C(=O)CSc2nnc(NCc3ccccc3)s2)c1C | 62* | 96* | nt | nt | nt | nt
Cc1noc2nc(-c3cccs3)cc(-c3nnc4n3CCCCC4)c12 | nt | nt | 14 | 1 | 2 | 0.9
O=C(Nc1ccc(F)cc1)NC1CCN(Cc2nnnn2Cc2ccco2)CC1 | -2 | -1 | nt | nt | nt | nt
Cc1ccn2cc(CSc3ccccc3N)nc2c1 | -17 | 4 | 19 | 0.6 | 39 | 0.8
CCN(C(=O)Cc1cccs1)c1nnc(-c2cccnc2)s1 | -8 | -12 | 50* | 0.5 | 48 | 0.5
Cc1ccnc2c(N3C(=O)C4C5c6ccccc6C(c6ccccc65)C4C3=O)cccc12 (stereo unspecified) | 69* | 74* | 20 | 0.6 | 38 | 0.8
O=C(CSc1nnc(Cc2ccccc2)o1)NCCc1ccccc1 | 24 | -13 | 21 | 0.7 | 28 | 0.8
CC(C)SC1=NC(C)(C)C=C(/C=C/c2c(Cl)cccc2Cl)N1 | 1 | 74* | 70* | 0.2 | 78* | 0.3
Cc1cc(NC(=O)CCC(=O)N(c2ccc(F)cc2)C(C(=O)NC2CCCC2)c2ccncc2)no1 (stereo unspecified) | -1 | 8 | 30 | 0.5 | 48 | 0.7
COC(=O)c1c(N)sc2c1CCN(c1ncc(C(F)(F)F)cc1Cl)C2 | -1 | 17 | 29 | 0.6 | 36 | 0.7
COC(=O)CSc1nnc(CNc2ccc(Cl)cc2)n1Cc1ccccc1 | 65* | 46* | 92* | 0 | 97* | 0.1
Cc1cc(C)c(NC(=O)CSc2nc(COc3ccccc3)nc3ccccc23)c(C)c1 | -3 | 0 | 85* | 0.5 | 46 | 0.1
CCCN(CC(=O)c1cc(C)n(C)c1C)S(=O)(=O)c1cccc(C(F)(F)F)c1 | 12 | -7 | 24 | 0.2 | 76* | 0.8
O=C(CSc1nnc(-c2cccnc2)o1)c1cc2ccccc2oc1=O | -7 | 17 | 70* | 1 | 0 | 0.3
Cc1nn(-c2cc(N3CCCCCC3)ccc2[N+](=O)[O-])c(=O)c2ccccc12 | 1 | 5 | 36 | 0.7 | 34 | 0.6
O=C(COc1ncnc2ccccc12)NCc1ccc2c(c1)OCO2 | 4 | -2 | 6 | 1 | -2 | 0.9
Cc1cc(N2CC34C=CC(O3)C(C(=O)O)C4C2=O)no1 (stereo unspecified) | 6 | 7 | -25 | 1.1 | -11 | 1.3
CC(C)CCNC(=O)Cn1c(=O)oc2cc(S(=O)(=O)N3CCc4ccccc43)ccc21 | -2 | 21 | 83* | 0.7 | 34 | 0.2
